# Laboratory results as given in publication PMC5540273 (PLoS ONE, 2017).
# pKd: −log10 of the molar value.
# Tested on: T1, MEK5
# T1 construct: gene MAP2K5
# 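Note: kd values determined as follow-up on hits from a single-replicate KINOMEscan panel screen.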
row,SMILES,pKd
1,CS(=O)(=O)CCNCc1nc(-c2ccc3ncnc(Nc4ccc(OCc5ccccc5)c(Cl)c4)c3c2)cs1.Cl [GW582764],6.15
2,Cn1cncc1-c1cc2c(Nc3ccc(OCc4ccccc4)cc3)ncnc2cn1 [GW281179],6.85
3,CS(=O)(=O)Cc1ccc(Nc2nccc(-c3c(-c4cccc(NC(=O)C5CCCCC5)c4)nn4ncccc34)n2)cc1 [GSK350559],7.46
4,Nc1ncnc2occ(-c3ccc4c(c3)CCN4C(=O)Cc3cc(F)ccc3F)c12 [GSK2645446],6.12
5,CS(=O)(=O)CCNCc1nc(-c2ccc3ncnc(Nc4ccc5c(cnn5Cc5ccccc5)c4)c3c2)cs1.Cl.Cl [GW569716],7.37
6,COc1cc2ncnc(Nc3cccc(Br)c3)c2cc1OC.Cl [GI230329],6.15
7,COC(=O)C(NC(=O)NC1CCN(c2ccnc(Nc3ccc(F)cc3)n2)C1)c1ccccc1 (stereo not drawn) [GSK1379712],6.57

# Tested on: T2, MLCK
# T2 construct: gene MYLK3
row,SMILES,pKd
1,CS(=O)(=O)CCNCc1nc(-c2ccc3ncnc(Nc4ccc(OCc5ccccc5)c(Cl)c4)c3c2)cs1.Cl [GW582764],< 5.00
2,O=C(Nc1n[nH]c2nc(-c3cccs3)c(Br)cc12)C1CC1 [SB-735297],6.74
3,O=C(Nc1n[nH]c2nc(-c3cccs3)c(Br)cc12)C1CCCC1 [SB-743341],6.54

# Tested on: MYLK2
row,SMILES,pKd
1,O=C(Nc1n[nH]c2nc(-c3cccs3)c(Br)cc12)C1CC1 [SB-735297],8.08
2,O=C(Nc1n[nH]c2nc(-c3ccco3)c(Br)cc12)C1CCN(Cc2ccccc2)C1.O=C(O)[C@H](O)[C@@H](O)C(=O)O (stereo not drawn) [SB-742034],6.34
3,O=C(Nc1n[nH]c2cc(-c3ccsc3)ccc12)C1CC1 [SB-732932],7.39
4,O=C(Nc1n[nH]c2nc(-c3cccs3)c(Br)cc12)C1CCCC1 [SB-743341],7.59
5,Nc1cccc(-c2ccc3c(N)n[nH]c3c2)n1 [GSK2192730],6.74
